# CYP2C19 activ = human CYP2C19 activators, primary screen, biochemical, luminescence | Cytochrome P450 2C19 (Homo sapiens), P33261 | recombinant CYP2C19, luciferin-H EGE luminescence; stronger effect = higher value; 0 = fully inhibited enzyme, 1 = untreated enzyme | activation factor at 5 µM | 96,000 tested, under 10 active;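 active means activation factor of at least 2 at 5 µM in the primary screen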
# Target sequence (P33261 whole entry, looked up): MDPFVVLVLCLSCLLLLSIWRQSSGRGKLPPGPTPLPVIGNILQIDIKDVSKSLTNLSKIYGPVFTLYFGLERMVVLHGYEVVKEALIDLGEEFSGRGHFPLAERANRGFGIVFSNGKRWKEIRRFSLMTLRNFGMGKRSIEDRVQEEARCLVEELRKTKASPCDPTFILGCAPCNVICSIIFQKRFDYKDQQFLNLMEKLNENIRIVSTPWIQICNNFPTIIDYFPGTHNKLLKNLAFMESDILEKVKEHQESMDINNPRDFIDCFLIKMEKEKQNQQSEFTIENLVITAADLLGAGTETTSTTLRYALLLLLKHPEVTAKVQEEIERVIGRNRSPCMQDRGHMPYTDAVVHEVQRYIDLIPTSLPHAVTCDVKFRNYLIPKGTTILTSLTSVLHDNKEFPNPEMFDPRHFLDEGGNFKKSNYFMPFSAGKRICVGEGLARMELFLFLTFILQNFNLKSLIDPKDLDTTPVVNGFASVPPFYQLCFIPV
# CYP2C19 inh = blockers of cytochrome P450 2C19 activity – biochemical, luminescence, ADME assay, primary screen | P33261 | CYP2C19 Supersomes, luciferin-H EGE luminescence, 30 min | inhibition, % at 5 µM | 96,000 compounds, 21% hits;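 active means CYP2C19 inhibition above a set limit at 5 µM in the primary screen, cut at about 50% in these data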
# PostGolgi ctrl = growth inhibition of yeast control strain, primary screen, counter-screen for post-Golgi transport modulator project; inhibition, % at 10 µM; AID 738, 2007; efflux-deficient yeast background strain, growth absorbance A615, 16 h; 98,000 compounds, 5% hits
# PostGolgi yeast = phenotypic screen on post-Golgi transport, primary screen; post-Golgi transport phenotypic cell assay; inhibition, % at 10 µM; 98,000 compounds, 0.9% hits;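 further: yeast cells grown in 1536-well plates; yeast grown about 18 h at 30C before absorbance read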
# CYP2C9 inh = blockers of cytochrome P450 2C9 activity – biochemical, luminescence, ADME assay, primary screen. inhibition, % at 5 µM. 96,000 compounds, 20% hits. P11712. AID 777, 2007. CYP2C9 Supersomes, luciferin-H conversion;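 active means blocking of liver enzyme CYP2C9 beyond about 50% at 5 µM, limit read from the data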
# CYP2C9 act = human CYP2C9 activators, primary screen, biochemical, luminescence; AID 1024, 2008; activation factor at 5 µM; 96,000 compounds, 1.4% hits; recombinant CYP2C9, luciferin-H conversion; stronger effect = higher value; factor 1 = untreated enzyme, 0 = blocked; Cytochrome P450 2C9 (Homo sapiens), P11712;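 active means activation factor of 2 or more for CYP2C9 at a 5 µM dose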
# Numbers stand for hits; i = inactive; nt = no result shown. The list is not random: actives were taken first. Their share in the collection is about 32%. Unless noted, no stated cut-off is given here; in the data, active means inhibition above about 30%; inactive means the rest.
SMILES,CYP2C19 activ,CYP2C19 inh,PostGolgi ctrl,PostGolgi yeast,CYP2C9 inh,CYP2C9 act
O=C(Nc1nccs1)c1ccc(CSc2nnnn2-c2ccccc2)cc1,i,92,i,i,92,i
CC(C)C12CN3CC(C(C)C)(CN(C1)C3c1ccccc1O)C2=O (configuration not stated),i,91,i,i,90,i
CSc1ccccc1-n1nnnc1SCC(=O)Nc1cc(C)ccc1C,i,i,i,i,i,3.1
COc1ccc(OC)c(-c2cc(C(=O)NCCN3CCOCC3)no2)c1,i,i,i,i,i,i
Cc1nn(CC(C)C)c(=S)[nH]c1=O,i,i,i,i,i,i
CNC(=O)CN(c1ccc(C(C)C)cc1)S(C)(=O)=O,i,61,i,i,i,i
O=C(NC(=S)Nc1ccc2oc(-c3cccnc3)nc2c1)c1cccc(Cl)c1,i,i,i,i,i,i
Cc1[nH]c(=O)[nH]c(=O)c1CSc1nnc([C@H](CC(C)C)NC(=O)OC(C)(C)C)o1,i,i,i,i,i,i
CN(C)S(=O)(=O)c1cccc(C(=O)NCc2cccs2)c1,i,51.0,i,i,59.5,i
COc1cccc2sc(N(C)c3ccccc3)nc12,i,78.1,i,i,i,i
COC(=O)c1c(C)n(-c2ccc(OC)cc2)c2ccc(O)cc12,i,79,i,i,67,i
Cc1cc(C(=O)NCc2ccccc2F)cs1,i,i,i,i,i,i
COc1ccc(N2CSC3=C(C#N)C(c4cc(OC)c(OC)cc4OC)CC(=O)N3C2)c(OC)c1 (configuration not stated),i,i,i,i,i,i
C=CCNC(=O)COc1ccc(Br)cc1Cl,i,93,i,i,i,i
O=C1C2C3CCCC3=C3CCCC3C2C(=O)N1c1ccccc1 (configuration not stated),i,i,i,i,i,i
COc1ccc(C(=O)Nc2ccccc2NC(=O)c2ccco2)cc1OC,i,i,i,i,i,i
Cc1ccc(SCC(=O)NCCSC(C)(C)C)cc1,i,i,i,i,i,i
COC(=O)c1sccc1NC(=O)c1csc(C)c1,i,i,i,i,i,i
Cc1ccc(C)c(NC(=S)NC(NC(=O)Cc2cccc3ccccc23)C(Cl)(Cl)Cl)c1 (configuration not stated),i,i,i,i,i,i
Cc1ccc(N2C(=O)CSC2c2cccs2)cc1 (configuration not stated),i,77,i,i,i,i
O=c1ccn(-c2cccc(C(F)(F)F)c2)nc1-c1ccn(-c2ccccc2F)n1,i,i,i,i,69,i
COc1ccc(Oc2nc(C)nc3c2oc2ccccc23)cc1,i,i,i,i,i,i
Cc1nc2nc(-c3ccc(Cl)cc3)cn2nc1C,i,56,i,i,i,i
CC1CCCC(n2c(=S)[nH]c3ccccc3c2=O)C1C (configuration not stated),i,54,i,i,i,i
Cc1ccc(C(=O)Nc2cccc(C(=O)O)c2)cc1S(=O)(=O)N1CCCCC1,i,i,i,i,57,i
SMILES,CYP2C19 activ,CYP2C19 inh,PostGolgi ctrl,PostGolgi yeast,CYP2C9 inh,CYP2C9 act
COc1cccc(Cn2c(Oc3cccc(C)c3)nc3c2c(=O)n(C)c(=O)n3C)c1,i,i,i,i,i,i
Cc1onc(-c2ccccc2Cl)c1C(=O)Nc1ccc(F)c(F)c1,i,89.5,i,i,69.6,i
CC(C)(C)NC(=O)COc1ccc(CNCc2cccs2)cc1,i,i,i,i,i,i
N#CC1=C2SCN(c3ccccc3)CN2C(=O)CC1c1c(Cl)cccc1Cl (configuration not stated),i,i,i,i,88,i
O=C(CSc1nnc(C2COc3ccccc3O2)o1)N1CCCCC1 (configuration not stated),i,i,i,i,i,i
Cc1cccc(OCCOc2ccc(/C=N/NC(=O)Cc3nnc(N)s3)cc2)c1,i,i,i,i,i,i
Cc1nnc(SCC(=O)Nc2ccc(S(=O)(=O)N3CCCCC3)cc2)s1,i,i,i,i,i,i
Cn1c(=O)n(C)c2cc(NC(=O)CCl)ccc21,i,i,i,i,i,i
COc1ccc2cc3c(N)nn(C(=O)Cc4ccccc4OC)c3nc2c1,i,78,i,i,75,i
CCOc1cccc(C2C(C(=O)c3ccco3)=C(O)C(=O)N2Cc2ccncc2)c1 (configuration not stated),i,i,i,i,i,i
COc1ccc(C2C(C#N)=C(C)NC3=C2C(=O)c2ccccc23)cc1 (configuration not stated),i,i,i,i,i,i
Cc1ccc(N2C(=O)/C(=C\c3ccco3)SC2=S)cc1,i,i,32.0,i,i,i
O=C(Nc1ccc2c(c1)nc1n2CCSC1)c1ccccc1,i,i,i,i,54.0,i
COc1ccc(Cl)c(N2CCN(CCCNC(=O)Nc3ccc(C)cc3)CC2)c1,i,i,i,i,i,i
Cc1ccc(Cn2c(S(=O)(=O)O)nc3ccccc32)cc1,i,i,i,i,i,i
CCOC(=O)C1=C(C)N(C)C(C)=C(C(=O)OCC)C1c1ccncc1,i,97,i,i,100,i
CCc1nc(NCCC(C)C)c(C#N)c2c1CCCC2,i,i,i,i,i,i
O=C(Nc1ccc2oc(-c3ccncc3)nc2c1)c1ccccc1F,i,i,i,i,68,i
CC1CCN(S(=O)(=O)c2cn(CC(=O)N3CCN(C)CC3)c(=O)c3ccccc23)CC1,i,i,i,i,i,i
CC1CC(C)CN(C(=O)COC(=O)c2cc3ccccc3cc2O)C1 (configuration not stated),i,i,i,i,i,i
N/C(Cc1ccc([N+](=O)[O-])cc1)=N\OC(=O)C(c1ccccc1)c1ccccc1,i,i,33,i,54,i
CC(Oc1ccc(-c2ccccc2)c(F)c1)c1ccn(S(=O)(=O)c2ccc(Br)cc2)n1 (configuration not stated),i,58,i,i,71,i
CCOc1ccc(S(=O)(=O)Nc2cc(OC)c(OC)cc2C(=O)O)cc1,i,i,i,i,73,i
CC1(C)Cc2c(c(N3CCCCC3)[nH]c(=S)c2C#N)CS1,i,i,i,i,i,i
O/N=C/c1cn(-c2ccccc2)nc1-c1ccc2c(c1)OCCO2,i,i,31,i,53,i
CCCn1[nH]cc(SC)c(=O)c1=O,i,i,i,i,i,i
COc1ccc(/C=N/NC(=O)c2nc(-c3ccccc3)cc(-c3ccccc3)n2)cc1,i,i,31,i,i,i
C=C(C)Cn1c(CCNC(=O)CC)nc2ccccc21,nt,nt,i,i,nt,nt
CC(C)(C)NS(=O)(=O)c1ccc(CCC(=O)Nc2cc(Cl)ccc2Oc2ccccc2)cc1,i,73,i,i,90,i

# Source: PubChem BioAssay (several laboratories)
